Results reported in ChEMBL document CHEMBL1961873, “Compounds: GSK PKIS; Assays: Nanosyn kinase panel” (2012).

Assays:
[1] = system: Epidermal growth factor receptor (Homo sapiens), P00533 [T790M]; details: at 1 µM
[2] = system: Epidermal growth factor receptor (Homo sapiens), P00533 [L858R,T790M]; details: at 0.1 µM
[3] = system: Epidermal growth factor receptor (Homo sapiens), P00533 [L858R,T790M]; details: at 1 µM
[4] = biological target: Ephrin type-A receptor 2 (Homo sapiens) (UniProt P29317); details: at 0.1 µM
[5] = biological target: Ephrin type-A receptor 2 (Homo sapiens) (UniProt P29317); details: at 1 µM
[6] = biological target: T1, Ephrin type-A receptor 3 (Homo sapiens) (UniProt P29320); details: at 0.1 µM
T1 sequence (whole entry): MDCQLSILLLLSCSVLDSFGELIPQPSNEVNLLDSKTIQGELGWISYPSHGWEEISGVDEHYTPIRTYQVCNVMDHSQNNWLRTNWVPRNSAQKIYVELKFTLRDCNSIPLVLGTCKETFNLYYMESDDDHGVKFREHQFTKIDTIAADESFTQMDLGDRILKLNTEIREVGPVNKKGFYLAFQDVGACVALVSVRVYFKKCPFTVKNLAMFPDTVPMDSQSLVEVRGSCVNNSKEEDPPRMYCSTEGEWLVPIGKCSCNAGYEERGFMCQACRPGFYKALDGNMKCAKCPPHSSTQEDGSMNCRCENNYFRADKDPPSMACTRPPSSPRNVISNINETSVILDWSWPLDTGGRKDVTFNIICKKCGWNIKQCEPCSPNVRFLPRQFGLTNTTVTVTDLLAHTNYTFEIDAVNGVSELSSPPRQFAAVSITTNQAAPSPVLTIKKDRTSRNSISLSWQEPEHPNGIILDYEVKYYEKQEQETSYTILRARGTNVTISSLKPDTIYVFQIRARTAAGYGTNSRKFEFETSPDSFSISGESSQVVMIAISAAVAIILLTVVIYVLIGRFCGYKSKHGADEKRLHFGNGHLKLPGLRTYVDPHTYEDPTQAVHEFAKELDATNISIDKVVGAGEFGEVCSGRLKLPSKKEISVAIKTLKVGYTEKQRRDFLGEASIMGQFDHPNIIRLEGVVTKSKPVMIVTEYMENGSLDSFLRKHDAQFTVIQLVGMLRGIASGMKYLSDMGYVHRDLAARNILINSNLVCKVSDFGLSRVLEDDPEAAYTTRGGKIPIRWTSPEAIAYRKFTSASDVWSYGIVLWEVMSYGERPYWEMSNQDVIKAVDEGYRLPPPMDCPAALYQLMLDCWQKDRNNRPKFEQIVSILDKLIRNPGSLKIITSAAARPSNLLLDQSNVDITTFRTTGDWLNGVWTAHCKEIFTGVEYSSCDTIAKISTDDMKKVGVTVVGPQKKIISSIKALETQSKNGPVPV

[7] = biological target: T1, Ephrin type-A receptor 3 (Homo sapiens); details: at 1 µM
[8] = biological target: Ephrin type-A receptor 4 (Homo sapiens) (UniProt P54764); details: at 0.1 µM
[9] = biological target: Ephrin type-A receptor 4 (Homo sapiens) (UniProt P54764); details: at 1 µM
[10] = biological target: T2, Ephrin type-B receptor 2 (Homo sapiens) (UniProt P29323); details: at 0.1 µM
T2 sequence (whole entry): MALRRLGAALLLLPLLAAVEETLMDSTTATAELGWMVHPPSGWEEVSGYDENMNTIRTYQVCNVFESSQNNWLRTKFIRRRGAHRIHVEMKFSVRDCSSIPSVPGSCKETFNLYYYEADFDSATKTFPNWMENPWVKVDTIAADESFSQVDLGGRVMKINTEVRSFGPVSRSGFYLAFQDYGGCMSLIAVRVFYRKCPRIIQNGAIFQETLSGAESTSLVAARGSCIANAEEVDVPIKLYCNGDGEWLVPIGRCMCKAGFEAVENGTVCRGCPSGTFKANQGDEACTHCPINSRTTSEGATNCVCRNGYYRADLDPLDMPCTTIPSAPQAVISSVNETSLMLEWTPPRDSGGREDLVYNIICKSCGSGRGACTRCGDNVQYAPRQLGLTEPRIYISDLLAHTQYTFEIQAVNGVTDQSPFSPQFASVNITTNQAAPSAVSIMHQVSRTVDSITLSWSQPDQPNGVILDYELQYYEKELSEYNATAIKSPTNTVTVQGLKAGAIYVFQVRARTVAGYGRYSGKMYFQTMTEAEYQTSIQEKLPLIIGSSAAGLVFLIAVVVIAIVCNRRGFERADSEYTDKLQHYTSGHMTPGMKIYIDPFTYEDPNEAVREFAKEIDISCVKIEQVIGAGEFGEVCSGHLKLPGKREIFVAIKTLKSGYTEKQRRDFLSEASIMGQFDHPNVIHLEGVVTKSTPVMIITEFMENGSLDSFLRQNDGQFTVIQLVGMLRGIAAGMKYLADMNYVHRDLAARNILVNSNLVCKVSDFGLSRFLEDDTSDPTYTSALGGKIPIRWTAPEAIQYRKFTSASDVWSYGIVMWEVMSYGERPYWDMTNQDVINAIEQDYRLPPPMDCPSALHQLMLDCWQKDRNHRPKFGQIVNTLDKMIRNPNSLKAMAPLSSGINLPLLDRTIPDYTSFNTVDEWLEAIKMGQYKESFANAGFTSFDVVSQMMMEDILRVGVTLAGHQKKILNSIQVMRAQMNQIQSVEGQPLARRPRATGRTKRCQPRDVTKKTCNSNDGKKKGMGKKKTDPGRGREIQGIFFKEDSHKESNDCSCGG

[11] = biological target: T2, Ephrin type-B receptor 2 (Homo sapiens); details: at 1 µM
[12] = biological target: T3, Ephrin type-B receptor 3 (Homo sapiens) (UniProt P54753); details: at 0.1 µM
T3 sequence (whole entry): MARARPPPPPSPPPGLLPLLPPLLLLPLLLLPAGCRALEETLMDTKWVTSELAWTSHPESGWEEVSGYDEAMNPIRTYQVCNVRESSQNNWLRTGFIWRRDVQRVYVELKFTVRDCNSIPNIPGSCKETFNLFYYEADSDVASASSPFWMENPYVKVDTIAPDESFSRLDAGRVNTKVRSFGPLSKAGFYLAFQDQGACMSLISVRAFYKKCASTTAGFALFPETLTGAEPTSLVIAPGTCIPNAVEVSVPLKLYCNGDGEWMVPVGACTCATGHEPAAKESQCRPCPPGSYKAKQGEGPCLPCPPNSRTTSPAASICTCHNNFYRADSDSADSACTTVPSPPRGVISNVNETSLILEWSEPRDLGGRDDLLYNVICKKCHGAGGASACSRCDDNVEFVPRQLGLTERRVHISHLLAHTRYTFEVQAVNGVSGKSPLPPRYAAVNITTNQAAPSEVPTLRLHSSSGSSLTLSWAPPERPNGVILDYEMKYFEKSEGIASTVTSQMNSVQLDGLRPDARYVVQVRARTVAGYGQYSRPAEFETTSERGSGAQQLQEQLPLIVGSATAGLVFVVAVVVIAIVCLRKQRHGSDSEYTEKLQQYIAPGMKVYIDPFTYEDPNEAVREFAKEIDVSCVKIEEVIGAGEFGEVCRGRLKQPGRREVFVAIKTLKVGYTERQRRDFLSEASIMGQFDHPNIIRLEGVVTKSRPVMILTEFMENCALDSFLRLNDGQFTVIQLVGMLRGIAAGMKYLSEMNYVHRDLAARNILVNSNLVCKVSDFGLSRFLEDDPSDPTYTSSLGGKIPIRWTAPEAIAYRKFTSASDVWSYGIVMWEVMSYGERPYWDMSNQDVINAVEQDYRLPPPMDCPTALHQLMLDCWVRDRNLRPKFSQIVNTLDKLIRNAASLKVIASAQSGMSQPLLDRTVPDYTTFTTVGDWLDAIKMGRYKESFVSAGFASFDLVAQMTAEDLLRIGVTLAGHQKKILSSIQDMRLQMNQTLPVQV

[13] = biological target: T3, Ephrin type-B receptor 3 (Homo sapiens); details: at 1 µM
[14] = biological target: T4, Ephrin type-B receptor 4 (Homo sapiens) (UniProt P54760); details: at 0.1 µM
T4 sequence (whole entry): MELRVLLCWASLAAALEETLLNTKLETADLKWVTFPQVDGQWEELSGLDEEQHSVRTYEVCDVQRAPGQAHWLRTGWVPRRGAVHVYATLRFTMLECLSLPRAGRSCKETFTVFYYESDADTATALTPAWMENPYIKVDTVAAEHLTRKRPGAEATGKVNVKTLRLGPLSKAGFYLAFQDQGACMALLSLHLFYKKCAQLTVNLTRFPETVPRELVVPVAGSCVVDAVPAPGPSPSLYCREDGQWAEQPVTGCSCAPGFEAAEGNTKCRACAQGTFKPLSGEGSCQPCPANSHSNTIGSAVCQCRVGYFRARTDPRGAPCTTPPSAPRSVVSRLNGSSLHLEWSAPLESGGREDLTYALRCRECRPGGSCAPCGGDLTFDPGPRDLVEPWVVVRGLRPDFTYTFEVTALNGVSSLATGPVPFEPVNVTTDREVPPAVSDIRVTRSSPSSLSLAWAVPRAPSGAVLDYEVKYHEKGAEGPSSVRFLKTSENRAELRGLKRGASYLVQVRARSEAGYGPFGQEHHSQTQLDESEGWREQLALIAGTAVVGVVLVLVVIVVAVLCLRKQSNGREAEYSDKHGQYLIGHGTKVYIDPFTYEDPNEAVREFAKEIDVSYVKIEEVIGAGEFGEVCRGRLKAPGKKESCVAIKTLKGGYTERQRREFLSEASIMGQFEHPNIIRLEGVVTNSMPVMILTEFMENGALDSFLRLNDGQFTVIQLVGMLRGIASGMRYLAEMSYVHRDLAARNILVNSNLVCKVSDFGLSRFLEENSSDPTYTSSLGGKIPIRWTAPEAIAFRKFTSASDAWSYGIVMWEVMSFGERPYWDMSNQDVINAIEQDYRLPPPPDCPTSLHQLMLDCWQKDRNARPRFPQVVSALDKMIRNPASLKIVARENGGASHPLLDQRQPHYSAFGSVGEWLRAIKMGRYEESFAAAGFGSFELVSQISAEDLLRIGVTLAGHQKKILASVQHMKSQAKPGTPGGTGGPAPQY

[15] = biological target: T4, Ephrin type-B receptor 4 (Homo sapiens); details: at 1 µM
[16] = biological target: Receptor tyrosine-protein kinase erbB-2 (Homo sapiens) (UniProt P04626); details: at 0.1 µM
Chain of Receptor tyrosine-protein kinase erbB-2 (Homo sapiens) (P04626 whole entry): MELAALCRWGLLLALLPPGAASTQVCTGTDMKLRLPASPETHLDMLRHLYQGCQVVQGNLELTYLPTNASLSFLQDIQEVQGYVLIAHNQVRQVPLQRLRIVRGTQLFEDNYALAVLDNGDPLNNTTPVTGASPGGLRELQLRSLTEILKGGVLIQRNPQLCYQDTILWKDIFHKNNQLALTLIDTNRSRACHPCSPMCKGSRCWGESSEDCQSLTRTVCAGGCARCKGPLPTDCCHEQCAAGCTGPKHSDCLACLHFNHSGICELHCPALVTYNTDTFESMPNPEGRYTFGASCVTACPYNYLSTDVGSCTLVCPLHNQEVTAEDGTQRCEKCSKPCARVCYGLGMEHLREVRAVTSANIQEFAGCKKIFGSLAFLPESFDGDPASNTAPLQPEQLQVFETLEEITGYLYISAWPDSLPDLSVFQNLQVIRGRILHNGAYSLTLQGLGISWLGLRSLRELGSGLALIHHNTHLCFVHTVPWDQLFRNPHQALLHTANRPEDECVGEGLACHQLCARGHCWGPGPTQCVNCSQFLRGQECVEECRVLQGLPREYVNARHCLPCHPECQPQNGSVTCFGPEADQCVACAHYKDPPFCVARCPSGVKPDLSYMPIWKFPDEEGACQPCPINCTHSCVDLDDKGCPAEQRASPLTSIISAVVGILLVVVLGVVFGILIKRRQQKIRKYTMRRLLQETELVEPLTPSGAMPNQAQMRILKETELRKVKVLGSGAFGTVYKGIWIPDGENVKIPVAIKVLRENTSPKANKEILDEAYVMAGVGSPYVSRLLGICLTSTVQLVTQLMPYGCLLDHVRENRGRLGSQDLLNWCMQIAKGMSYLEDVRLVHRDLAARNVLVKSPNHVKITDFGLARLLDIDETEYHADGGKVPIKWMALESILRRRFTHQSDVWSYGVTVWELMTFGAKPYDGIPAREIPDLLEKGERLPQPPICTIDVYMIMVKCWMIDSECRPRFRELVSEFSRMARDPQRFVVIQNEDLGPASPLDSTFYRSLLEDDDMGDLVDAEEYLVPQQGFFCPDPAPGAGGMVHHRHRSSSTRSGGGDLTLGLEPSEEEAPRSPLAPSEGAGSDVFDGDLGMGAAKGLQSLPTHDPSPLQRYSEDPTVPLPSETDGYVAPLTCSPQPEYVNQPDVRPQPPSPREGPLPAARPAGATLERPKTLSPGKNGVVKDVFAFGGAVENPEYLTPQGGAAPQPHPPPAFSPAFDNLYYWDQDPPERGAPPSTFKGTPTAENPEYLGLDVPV

[17] = biological target: Receptor tyrosine-protein kinase erbB-2 (Homo sapiens) (UniProt P04626); details: at 1 µM
[18] = biological target: Receptor tyrosine-protein kinase erbB-4 (Homo sapiens) (UniProt Q15303); details: at 0.1 µM
[19] = biological target: Receptor tyrosine-protein kinase erbB-4 (Homo sapiens) (UniProt Q15303); details: at 1 µM
[20] = biological target: Tyrosine-protein kinase Fer (Homo sapiens) (UniProt P16591); details: at 0.1 µM;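 also: reported figures are averaged percent inhibition of FER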
Chain of Tyrosine-protein kinase Fer (Homo sapiens) (P16591 whole entry, looked up): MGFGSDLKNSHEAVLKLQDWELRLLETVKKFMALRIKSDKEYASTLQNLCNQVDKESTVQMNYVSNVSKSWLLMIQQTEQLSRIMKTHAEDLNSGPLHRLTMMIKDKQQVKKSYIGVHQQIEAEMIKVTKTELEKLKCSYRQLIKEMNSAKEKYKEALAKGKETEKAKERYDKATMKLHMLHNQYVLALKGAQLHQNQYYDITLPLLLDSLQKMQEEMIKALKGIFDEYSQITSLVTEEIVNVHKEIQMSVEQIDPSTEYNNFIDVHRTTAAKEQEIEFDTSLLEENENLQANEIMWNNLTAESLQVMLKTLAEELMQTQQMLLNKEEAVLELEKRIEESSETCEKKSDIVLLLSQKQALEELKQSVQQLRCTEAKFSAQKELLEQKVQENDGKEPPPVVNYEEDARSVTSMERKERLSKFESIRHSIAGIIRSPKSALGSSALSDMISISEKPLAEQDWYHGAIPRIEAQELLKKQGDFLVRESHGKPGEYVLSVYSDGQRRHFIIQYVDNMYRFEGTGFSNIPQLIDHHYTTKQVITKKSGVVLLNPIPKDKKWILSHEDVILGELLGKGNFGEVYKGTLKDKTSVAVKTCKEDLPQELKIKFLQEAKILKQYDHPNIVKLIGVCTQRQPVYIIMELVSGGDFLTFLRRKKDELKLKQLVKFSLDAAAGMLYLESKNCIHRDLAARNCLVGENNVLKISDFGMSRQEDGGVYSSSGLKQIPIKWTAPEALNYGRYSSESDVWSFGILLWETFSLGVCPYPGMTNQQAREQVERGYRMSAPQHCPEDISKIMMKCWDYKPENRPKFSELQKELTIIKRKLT

Chain of Epidermal growth factor receptor (Homo sapiens), P00533 [T790M] (P00533 whole entry T790M): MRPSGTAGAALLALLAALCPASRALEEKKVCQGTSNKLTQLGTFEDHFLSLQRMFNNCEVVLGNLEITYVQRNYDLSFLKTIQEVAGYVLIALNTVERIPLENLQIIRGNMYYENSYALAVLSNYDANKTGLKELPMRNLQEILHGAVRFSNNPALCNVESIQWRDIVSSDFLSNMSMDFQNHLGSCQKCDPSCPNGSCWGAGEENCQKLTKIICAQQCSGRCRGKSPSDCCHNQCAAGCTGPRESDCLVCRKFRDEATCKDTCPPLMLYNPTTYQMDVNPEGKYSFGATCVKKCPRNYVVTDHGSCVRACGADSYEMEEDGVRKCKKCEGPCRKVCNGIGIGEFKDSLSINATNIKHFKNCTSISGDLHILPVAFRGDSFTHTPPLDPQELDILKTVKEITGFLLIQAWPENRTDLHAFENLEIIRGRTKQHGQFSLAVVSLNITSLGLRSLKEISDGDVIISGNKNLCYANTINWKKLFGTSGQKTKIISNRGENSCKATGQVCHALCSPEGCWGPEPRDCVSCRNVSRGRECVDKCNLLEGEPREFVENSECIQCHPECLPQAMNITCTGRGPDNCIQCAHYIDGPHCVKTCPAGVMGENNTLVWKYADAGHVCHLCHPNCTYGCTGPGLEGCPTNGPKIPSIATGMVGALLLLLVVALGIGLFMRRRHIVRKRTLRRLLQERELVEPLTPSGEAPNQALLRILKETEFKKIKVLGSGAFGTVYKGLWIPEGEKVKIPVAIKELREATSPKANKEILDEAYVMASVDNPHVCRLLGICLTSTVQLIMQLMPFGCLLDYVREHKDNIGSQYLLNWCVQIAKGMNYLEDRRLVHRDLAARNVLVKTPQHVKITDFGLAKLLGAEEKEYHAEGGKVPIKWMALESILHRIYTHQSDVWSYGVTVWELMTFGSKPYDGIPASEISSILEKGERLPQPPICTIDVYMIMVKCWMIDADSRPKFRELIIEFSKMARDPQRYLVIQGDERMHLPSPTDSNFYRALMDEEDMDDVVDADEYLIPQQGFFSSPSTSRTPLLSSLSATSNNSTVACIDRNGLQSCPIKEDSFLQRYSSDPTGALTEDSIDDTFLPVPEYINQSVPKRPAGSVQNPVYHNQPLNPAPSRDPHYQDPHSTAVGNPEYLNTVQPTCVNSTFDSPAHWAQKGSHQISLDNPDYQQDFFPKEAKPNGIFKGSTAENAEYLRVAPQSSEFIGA
Chain of Epidermal growth factor receptor (Homo sapiens), P00533 [L858R,T790M] (P00533 whole entry T790M/L858R, looked up): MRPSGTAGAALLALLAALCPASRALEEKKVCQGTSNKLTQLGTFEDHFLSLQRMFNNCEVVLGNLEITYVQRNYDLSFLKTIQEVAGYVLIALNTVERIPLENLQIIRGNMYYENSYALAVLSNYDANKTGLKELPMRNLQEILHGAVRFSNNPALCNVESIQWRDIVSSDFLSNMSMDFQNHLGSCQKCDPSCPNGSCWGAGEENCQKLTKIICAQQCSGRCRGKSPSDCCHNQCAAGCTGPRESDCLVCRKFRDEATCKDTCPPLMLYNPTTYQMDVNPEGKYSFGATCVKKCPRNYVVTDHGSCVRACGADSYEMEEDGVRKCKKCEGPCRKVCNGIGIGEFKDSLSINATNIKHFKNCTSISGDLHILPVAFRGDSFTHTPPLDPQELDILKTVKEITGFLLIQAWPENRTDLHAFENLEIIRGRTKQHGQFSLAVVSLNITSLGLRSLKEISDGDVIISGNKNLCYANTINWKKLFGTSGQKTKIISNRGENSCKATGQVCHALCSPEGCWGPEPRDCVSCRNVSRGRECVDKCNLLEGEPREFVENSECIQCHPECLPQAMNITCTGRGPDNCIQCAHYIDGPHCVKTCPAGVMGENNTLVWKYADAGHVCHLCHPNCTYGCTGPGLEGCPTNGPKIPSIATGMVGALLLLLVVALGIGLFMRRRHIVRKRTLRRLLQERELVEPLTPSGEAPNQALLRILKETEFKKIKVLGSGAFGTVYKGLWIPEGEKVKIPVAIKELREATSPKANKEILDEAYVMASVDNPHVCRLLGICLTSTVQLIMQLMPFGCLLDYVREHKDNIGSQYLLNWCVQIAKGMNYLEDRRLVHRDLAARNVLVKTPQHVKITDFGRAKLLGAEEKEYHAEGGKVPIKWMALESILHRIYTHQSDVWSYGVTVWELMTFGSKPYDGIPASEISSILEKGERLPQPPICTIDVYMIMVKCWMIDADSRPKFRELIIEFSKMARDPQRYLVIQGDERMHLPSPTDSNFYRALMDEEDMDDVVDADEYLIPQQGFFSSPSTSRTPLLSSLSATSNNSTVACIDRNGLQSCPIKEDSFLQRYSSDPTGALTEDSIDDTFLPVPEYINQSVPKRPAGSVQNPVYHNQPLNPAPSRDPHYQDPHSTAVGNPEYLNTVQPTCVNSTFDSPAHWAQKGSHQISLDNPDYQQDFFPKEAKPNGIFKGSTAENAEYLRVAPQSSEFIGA

| SMILES | inhibition [1] | inhibition [2] | inhibition [3] | inhibition [4] | inhibition [5] | inhibition [6] | inhibition [7] | inhibition [8] | inhibition [9] | inhibition [10] | inhibition [11] | inhibition [12] | inhibition [13] | inhibition [14] | inhibition [15] | inhibition [16] | inhibition [17] | inhibition [18] | inhibition [19] | inhibition [20] |
| --- | --- | --- | --- | --- | --- | --- | --- | --- | --- | --- | --- | --- | --- | --- | --- | --- | --- | --- | --- | --- |
| CCn1c(-c2nonc2N)nc2c(C#CC(C)(C)O)nc(OCCNC)cc21 | 1.6% | -1.42% | 0.02% | 0.18% | -0.52% | 1.69% | 3.22% | 4% | 8.24% | 8.92% | 8.26% | -3.04% | 4% | 2.31% | 2.13% | 0.68% | 3.83% | 4.11% | 7.02% | -0.15% |
| O=C1Nc2ccc(-c3cccnc3)cc2C1=Cc1cc(Br)c(O)c(Br)c1 | 0.57% | 2.96% | 5.14% | 2.12% | 0.76% | 4.82% | 3.94% | 3.36% | 5.16% | 7.83% | 11% | 4.6% | 2.28% | 2.97% | 3.11% | -0.94% | 4.88% | 9.94% | 14.9% | 8.12% |
| FC(F)(F)c1ccc(-c2nn3ncccc3c2-c2ccnc(Nc3ccc4c(c3)OCCO4)n2)cc1 | 7.94% | 0.49% | 10.3% | 4.63% | 3.45% | 0.34% | 2.49% | 1.05% | 21.2% | 3.69% | 36.7% | -5.93% | -4.69% | 0.48% | 10.2% | 3.02% | 12.5% | 6.46% | 43.5% | 7.67% |
| Nc1nccc(-c2c(-c3ccc(F)cc3)ncn2CCCN2CCOCC2)n1 | 3.66% | 3.71% | 0.56% | -0.08% | 0.96% | 0.74% | 3.02% | 7.96% | 9.12% | 4.96% | 7.41% | 5.73% | 3.41% | 2.19% | 3.04% | 4.07% | 6.08% | 12.4% | 31.7% | 2.69% |
